# Experimental data as given in PubChem BioAssay (NCI).
# “And” between values parts separate entries of the source, which are not always exact repeats. Identical values can stand only once. The panel holds about 83,000 compounds, 20% with a hit somewhere; the sample as a whole holds those more often.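 A percent growth of 40 corresponds to 60% growth inhibition; 0 means no net growth; -100 means all cells died. Active threshold: below 10.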 The source made the active and inactive calls.
# System: SW-620 colon
# Assay: NCI-60 one-dose screen, 48 h (100 = growth as untreated, 0 = no growth, -100 = all killed)
# Conditions: 100 µM
row,Compound,growth
1,CCN(Cc1ccccc1)c1ccc(/C=C2\COc3ccccc3C2=O)cc1,28.1% (inactive)
2,CC(=O)/C=C/c1ccc(OCc2ccc(C(C)(C)C)cc2)cc1,38.6% (inactive)
3,CC(=O)/C=C/c1ccc(N(CCO)Cc2ccc(C(C)(C)C)cc2)cc1,-91.8% (active)
4,O=C(/C=C/c1cccc(Oc2ccc(Cl)cc2)c1)c1ccccc1,-69.7% (active)
5,COc1ccc(C(=O)/C=C/c2ccc(OCc3cccc(C(F)(F)F)c3)c(OC)c2)cc1OC,6.75% (active)
6,CC(=O)/C=C/c1ccc(OCc2ccc(Cl)cc2)cc1,70.4% (inactive)
7,COc1ccc(C(=O)/C=C/c2ccc(OCc3ccc(Cl)cc3)cc2)cc1OC,9.15% (active)
8,CC(=O)/C=C/c1ccc(N(C)Cc2ccc(C(C)(C)C)cc2)cc1,-53.5% (active)

# System: MCF7 breast
# Assay: as above
# Conditions: 10 µM
row,Compound,growth
1,CCN(Cc1ccccc1)c1ccc(/C=C2\COc3ccccc3C2=O)cc1,81.5% (inactive)
2,CC(=O)/C=C/c1ccc(OCc2ccc(C(C)(C)C)cc2)cc1,66.6% (inactive)
3,CC(=O)/C=C/c1ccc(N(CCO)Cc2ccc(C(C)(C)C)cc2)cc1,62.9% (inactive)
4,O=C(/C=C/c1cccc(Oc2ccc(Cl)cc2)c1)c1ccccc1,11.5% (inactive)
5,COc1ccc(C(=O)/C=C/c2ccc(OCc3cccc(C(F)(F)F)c3)c(OC)c2)cc1OC,40% (inactive)
6,CC(=O)/C=C/c1ccc(OCc2ccc(Cl)cc2)cc1,94.2% (inactive)
7,COc1ccc(C(=O)/C=C/c2ccc(OCc3ccc(Cl)cc3)cc2)cc1OC,84.2% (inactive)
8,CC(=O)/C=C/c1ccc(N(C)Cc2ccc(C(C)(C)C)cc2)cc1,80.3% (inactive)

# Same assay, conditions: 10 µM unless noted
row,Compound,growth
1,CCOC(=O)c1ccc(Nc2ncnc3c2cnn3-c2cccc(F)c2)cc1,95% (inactive)
2,O=S(=O)(O)c1ccc(N=Nc2ccc(N=Nc3cccc4ccccc34)c(S(=O)(=O)O)c2)cc1,78.1% (inactive)
3,CC[C@@H]1NC(=O)[C@H]([C@H](O)[C@H](C)C/C=C/c2ccc(CN3C(=O)C(C)=C(C)C3=O)cc2)N(C)C(=O)[C@H](C(C)C)N(C)C(=O)[C@H](CC(C)C)N(C)C(=O)[C@H](CC(C)C)N(C)C(=O)[C@@H](C)NC(=O)[C@H](C)NC(=O)[C@H](CC(C)C)N(C)C(=O)[C@H](C(C)C)NC(=O)[C@H](CC(C)C)N(C)C(=O)CN(C)C1=O,50.9% (inactive)
4,COc1nc(=O)n(C2C=CC(=O)O2)cc1F (stereo not given),31.9% (inactive)
5,COc1ccc(-c2csc(NC(=O)CN3CCN(CCO)CC3)n2)cc1NS(=O)(=O)c1cccc2c(N(C)C)cccc12,59.6% (inactive)
6,O=C1/C(=C/c2ccc(-c3cccc(C(F)(F)F)c3)o2)SC(=S)N1CCc1ccc(O)cc1,84.9% (inactive)
7,BrC1=C(Br)C(Br)(Br)C(Br)=C1Br,50% (inactive)
8,OCc1cc(CN2CCCCC2)c(O)c2ncccc12,44.7% (inactive)
9,COc1ccc(C2=C(CN)C(O)NC(=NCC(=O)c3ccc4ccccc4c3)N2)cc1 (stereo not given),96.2% (inactive)
10,N#CSc1c[nH]c2ccc(/C=C/C(=O)/C=C(/C=C/c3ccc4[nH]cc(SC#N)c4c3)OB(F)F)cc12,7.23% (active)
11,COc1ccc(Oc2nc(Nc3ccc(N4CCOCC4)cc3)ncc2NC(=O)c2cc(OC)cc(OC)c2)cc1,76.9% (inactive)
12,COc1ccc2c(c1)oc1c(C)c3c(c(C)c12)C(=O)N(Nc1ccccc1)C3=O,94.7% (inactive)
13,COc1ccc(/C=C2/C(=O)N=C3N2NC(c2ccccc2)=CN3c2ccccc2)cc1,99.9% (inactive)
14,O=C1/C(=C/c2ccccc2[N+](=O)[O-])Cc2ccccc21,9.87% (active) and 13% (inactive)
15,COc1ccc2c(c1)CCNC21C(=O)Nc2c(Br)cc(Br)cc21 (stereo not given),101% (inactive)
16,O=C(N/N=C/c1ccc(O)cc1O)c1cccc(Nc2ccnc(C(F)(F)F)c2)c1,21.2% (inactive)
17,O=C(c1cccc(Br)c1)N1CCN(c2ccnc3cc(Cl)ccc23)CC1,88.7% (inactive)
18,CCCCCC#CC1OC23CCCCC2C(C#N)(C(=N)O3)C1(C#N)C#N (stereo not given),88.4% (inactive)
19,COc1ccc(-c2c[nH]c(C(=O)O)c2-c2cc(OC)c(OC)c(OC)c2)cc1,24.2% (inactive)
20,NC(N)=NC(N)=NCCCc1ccco1,106% (inactive)
21,CN1Cn2c(ccc2C(F)(F)F)C(=O)CS1(=O)=O,98.4% (inactive)
22,CCCc1cc(C(N)=S)ccn1,108% (inactive)
23,C#CCn1cnc2cnc(Nc3cccc(NC(=O)CCl)c3)nc21,-6.48% [6.25 µM] (active)
24,CC1=C2[C@@H](CC1)[C@]1(C)O[C@@](C3CC3)(C[C@H]1OC(=O)CO)[C@H]2OC(=O)/C=C/c1ccccc1,96.4% (inactive)
25,CCCn1nc(C(=O)N2CCCCC2)c2c1CCC(N1CCC(c3ccncc3)CC1)C2 (stereo not given),99.6% (inactive)
26,Cc1c(O)c(O)cc2c3c(oc12)CC(c1ccc2c(c1)OCO2)CC3=O (stereo not given),73.6% (inactive)
27,COc1ccc(Nc2nn3c(SCC(=O)c4ccc(C)cc4)nnc3s2)cc1,91.8% (inactive)
28,N#Cc1c(-c2cccc(F)c2)cc(-c2cccnc2)[nH]c1=O,92.4% (inactive)
29,O=[N+]([O-])c1ccc2[nH]c3nccc(NCc4cccc(Cl)c4)c3c2c1,82.4% (inactive)
